The values that follow come from PubChem BioAssay (NCATS).

Results filed as inconclusive are left out. Activity calls are given as the source filed them. Unless noted, calls follow the shape of the dose curve; as a rule, active = well fitted curve in the direction sought with a large enough effect; inconclusive = small, poorly fitted or top-dose-only effect, or another doubt; inactive = no such curve, though single readings can be large; an effect the other way counts as inactive or inconclusive.

The target of assay [1] is Transient receptor potential cation channel subfamily V member 1 (Homo sapiens) (UniProt Q8NER1). Briefly: HTS Assay for Compounds that Act as Enhancers of the Vanilloid Receptor 1 (AID 488979). Also: 0% is about no effect. The method in brief:
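TRPV1-expressing cells loaded with Fluo-8 calcium dye; compounds added and calcium influx read kinetically for 3 min (agonist phase), then capsaicin at EC20 added and read 2 min more for enhancement. Fluorescence ex 480/em 520 nm.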

Assay [2] concerns the target Thyrotropin receptor (Homo sapiens) (UniProt P16473). Briefly: qHTS Assay for Antagonists of the Thyroid Stimulating Hormone Receptor (AID 488980). Also: series mostly up to about 58 µM; 0% is about no effect. Summed up:
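Inhibition of TSH-stimulated cAMP accumulation was quantified by homogeneous time-resolved FRET in TSHR-transfected HEK293 cells. Agonist: TSH, 4 nM final (EC80).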
(Quantitative high-throughput screening tests each substance at several concentrations.)

The target in assay [3] is D(1A) dopamine receptor (Homo sapiens) (UniProt P21728). Briefly: HTS Assay for Allosteric Agonists of the Human D1 Dopamine Receptor: Primary Screen for Agonists (AID 488981). Also: 0% is about no effect. The method in brief: (§1)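 Tetracycline-induced HEK293 T-REx cells force-coupled to calcium signalling were incubated overnight at 30 C and dye-loaded at room temperature. Calcium flux over 180 s after compound addition flagged agonists; a further 180 s read after EC20 dopamine flagged potentiators.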
D(1A) dopamine receptor (Homo sapiens), sequence (P21728 whole entry, looked up): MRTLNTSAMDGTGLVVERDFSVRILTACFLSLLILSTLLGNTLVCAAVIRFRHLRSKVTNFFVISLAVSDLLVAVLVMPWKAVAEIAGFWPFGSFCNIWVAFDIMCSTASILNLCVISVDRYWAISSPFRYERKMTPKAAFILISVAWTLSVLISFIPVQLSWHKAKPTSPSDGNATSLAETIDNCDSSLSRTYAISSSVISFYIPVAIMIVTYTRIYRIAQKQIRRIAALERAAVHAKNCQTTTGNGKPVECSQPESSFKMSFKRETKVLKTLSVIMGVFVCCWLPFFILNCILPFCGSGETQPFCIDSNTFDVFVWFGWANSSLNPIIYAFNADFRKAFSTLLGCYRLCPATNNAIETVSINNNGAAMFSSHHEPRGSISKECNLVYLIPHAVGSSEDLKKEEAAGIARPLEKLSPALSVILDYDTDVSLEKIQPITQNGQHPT

Assay [4] has the same target. The assay is described as follows: HTS Assay for Allosteric Agonists of the Human D1 Dopamine Receptor: Primary Screen for Potentiators (AID 488982). Also: potency is read from the fitted curve at half-maximal effect. The method in brief: as §1
Assay [5] shares this target. The assay is described as follows: HTS Assay for Allosteric Agonists of the Human D1 Dopamine Receptor: Primary Screen for Antagonists (AID 488983).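 Also: calcium flux response to an EC80 dopamine challenge measured with no-wash dye; % is scaled to controls: 0 for no effect and ±100 for the full control effect; nearly all actives have a fitted effect of over 65% in size.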 Summed up: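 Cells are induced with tetracycline and incubated overnight at 30 C, then loaded with calcium dye for 30 to 90 minutes at room temperature. Compound addition is followed by a 180 s read, then an EC80 dopamine addition and another 180 s read.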

Assay [6] concerns the target Thyrotropin-releasing hormone receptor (Homo sapiens) (UniProt P34981). Briefly: qHTS for Small Molecule Agonists and Allosteric Enhancers of Human TRH Receptor: Validation Screen for Agonists (AID 493127;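 active = calcium activation more than 3 SD above the typical response in the agonist read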;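 also: intracellular calcium rise by fluo-8 fluorescence before TRH EC20 addition; 0% is about no effect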). As to conditions: TRH receptor agonist cell assay; at 2 µM; stronger effect = higher value. The method in brief: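 Cells 2000/well, 10% FCS, 18 h 33.5C/5% CO2 → fluo-8 Ca dye, RT 30 min–1.5 h → FDSS baseline 10 × 1 s → compound added → 230 cycles (1 s/cycle) agonist mode. TRH controls.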

Assay [7] in a line: Nrf2 qHTS screen for inhibitors: Validation (AID 493153; active = well fitted inhibition curve with a large enough effect in the main read-out, with a control signal flat, not every such curve was filed as active). The conditions noted are these: Potency: luciferase luminescence; viability change: measured here: cytotoxicity max response. The method in brief: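 Luminescence from an ARE-firefly luciferase reporter in A549 cells gives Nrf2 inhibition; an earlier CellTiter-Fluor fluorescent read flags cytotoxicity. Cells in 5% FBS OPTI-MEM received compound dilution series for 18-24 h at 37°C.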

The nature of assay [8]: qHTS for Inhibitors of Cell Surface uPA Generation: Validation Assay (AID 493164). Also: 0% is about no effect. Summed up: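 RAW 264.7 cells (4000/well) were plated overnight, then exposed for 18 h at 37 C, 5% CO2 to compounds in a 7-point 1:5 titration (2.45 nM–38.3 uM final). Intracellular ATP was read by ATP-Lite luminescence.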
Assay [9] has as its target Galactokinase (Homo sapiens) (UniProt P51570). Briefly: qHTS Validation Assay for Inhibitors of Human Galactokinase (GALK) (AID 493189). Also: 0% is about no effect. The method in brief: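 Enzyme activity is inferred from ATP consumption: human GALK phosphorylates galactose (100 uM) using 35 uM ATP for 1 h at room temperature, and luciferase-based Kinase-Glo Plus reports unconsumed ATP.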
The nature of assay [10]: Validation screen for small molecules that induce DNA re-replication in SW480 colon adenocarcinoma cells (AID 504364). Also: 0% is about no effect. Summed up:
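250 cells/well; compound pinned in; 48 hr, 37 C, 5% CO2; Hoechst added, 40 min; nuclear fluorescence imaged, 405 ex / 500-530 em; re-replication scored as increase in high-intensity nuclei.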

The target in assay [11] is Peptidyl-prolyl cis-trans isomerase NIMA-interacting 1 (Homo sapiens) (UniProt Q13526). Briefly: qHTS Validation Assay to Find Inhibitors of Pin1 (AID 504536; active = well fitted inhibition curve with a large enough effect in the polarisation, with a control signal flat, not every such curve was filed as active; the % refers to the polarisation;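 also: 0% = full Pin1 enzyme wells and -100% = no-enzyme wells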). The method in brief:
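Fluorescence polarization competition: compounds (titration) displace HiFluor-488-labeled Pin1-1b peptide from Pin1 (0.3 uM final) in pH 7.5 HEPES buffer with DTT, 10 min at room temperature; %Activity normalized to no-enzyme wells, curves fitted.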

Assay [12] addresses Phosphoglycerate kinase, glycosomal (Trypanosoma brucei brucei) (UniProt P07378). Briefly: qHTS Validation Assay to Find Inhibitors of Phosphoglycerate Kinase (AID 504547).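 Also: control wells lack PGK and mark full inhibition.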 The method in brief: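 Substrate/PGK mix plus compound; reaction started with GAPDH (100nM final) to form 1,3-BPG; 60 min RT; Kinase-Glo Plus 10 min; luminescence. TEA 100mM pH 7.6, MgCl2 5mM, Tween-20 0.01%.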

Assay [13] has as its target phosphoglycerate mutase (Leishmania major) (UniProt Q4Q090). The assay is described as follows: qHTS Validation Assay to Find Inhibitors of Phosphoglycerate Mutase (AID 504548).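 Also: end-point luminescence from Kinase-GloPlus after the PGAM reaction; series mostly up to about 58 µM; % is scaled to controls: 0 for no effect and ±100 for the full control effect.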 As to conditions: Potency: inhibition qHTS. Summed up: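 L. major PGAM (1.25nM final) was added to substrate buffer and pinned compound, incubated 45 minutes at room temperature, then Kinase-GloPlus added; luminescence read after 10 minutes. Buffer: 100 mM TEA pH 7.6, 5 mM MgCl2, 0.01% Tween-20.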

The target of assay [14] is Ubiquitin carboxyl-terminal hydrolase 1 (Homo sapiens) (UniProt O94782). The assay is described as follows: Inhibitors of USP1/UAF1: Pilot qHTS (AID 504865). Also: nearly all actives have a fitted effect of over 35% in size. Also: potency is read from the fitted curve at half-maximal effect. Summed up:
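Enzyme-free wells gave the negative control, while test wells held 1nM USP1/UAF1 preincubated with compound for 15 min at room temperature. Ub-Rho at 150nM final started the reaction, and fluorescence at 480/540 nm was recorded kinetically.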

The nature of assay [15]: qHTS for Inhibitors of ATXN expression: Validation of Cytotoxic Assay (AID 588349). Also: % is scaled to controls: 0 for no effect and ±100 for the full control effect. Summed up:
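Read-out: ATP-based luminescence (CellTiter Glo) reflecting viability of HEK293 cells after 72 hr incubation at 37 degrees C with a concentration series of each compound.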

A short description of assay [16]: qHTS for Inhibitors of ATXN expression: Validation (AID 588378). Also: series mostly up to about 57 µM; % is scaled to controls: 0 for no effect and ±100 for the full control effect; nearly all actives have a fitted effect of over 75% in size. The method in brief:
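After a 2 h attachment and 24 h compound incubation, HEK293-ATXN2-FFLuc wells are read for fluorescence at 405 nm excitation/525 nm emission as a viability measure, then for Bright-Glo luminescence reflecting ATXN2 expression.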

The nature of assay [17]: Validation screen for small molecules that induce genotoxicity in human embryonic kidney (HEK293T) cells expressing luciferase-tagged ELG1 (AID 493106). Also: 0% is about no effect. The method in brief: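 Luminescence from an ELG1-luciferase fusion serves as the read-out, rising when genetic stress elevates ELG1 protein. HEK293T reporter cells (2,000 per well) received 23 nL compound, incubated 16 hr at 37 °C, then ONE-Glo for 30 min at room temperature.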

Assay [18] addresses ATPase family AAA domain-containing protein 5 (Homo sapiens) (UniProt Q96QE3). Briefly: Validation screen for small molecules that inhibit ELG1-dependent DNA repair in human embryonic kidney (HEK293T) cells expressing luciferase-tagged ELG1 (AID 493107). Also: nearly all actives have a fitted effect of over 70% in size. Also: potency is read from the fitted curve at half-maximal effect. Summed up: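 Luminescence from ONE-Glo, developed 30 min at room temperature, served as read-out of ELG1-luciferase levels. Beforehand, reporter HEK293T cells received 5-fluorouridine plus test compound for 16 hr at 37 °C.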

Peptidyl-prolyl cis-trans isomerase NIMA-interacting 1 (Homo sapiens), sequence (Q13526 whole entry, looked up): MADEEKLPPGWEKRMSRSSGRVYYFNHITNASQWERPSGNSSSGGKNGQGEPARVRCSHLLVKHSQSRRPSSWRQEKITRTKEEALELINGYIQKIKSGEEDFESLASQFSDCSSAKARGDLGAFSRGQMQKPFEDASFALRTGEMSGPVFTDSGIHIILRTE
Thyrotropin-releasing hormone receptor (Homo sapiens), sequence (P34981 whole entry, looked up): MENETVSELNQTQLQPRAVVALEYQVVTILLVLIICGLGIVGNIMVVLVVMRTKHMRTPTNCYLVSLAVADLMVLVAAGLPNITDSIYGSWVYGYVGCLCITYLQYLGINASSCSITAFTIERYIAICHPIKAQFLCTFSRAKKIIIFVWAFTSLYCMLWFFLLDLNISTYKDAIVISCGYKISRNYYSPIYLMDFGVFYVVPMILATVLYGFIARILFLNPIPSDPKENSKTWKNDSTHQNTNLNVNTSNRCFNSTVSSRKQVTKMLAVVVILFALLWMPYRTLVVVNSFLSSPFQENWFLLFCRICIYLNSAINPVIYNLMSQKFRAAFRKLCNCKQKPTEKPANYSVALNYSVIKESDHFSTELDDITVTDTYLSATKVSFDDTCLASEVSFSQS
ATPase family AAA domain-containing protein 5 (Homo sapiens), sequence (Q96QE3 whole entry, looked up, the tested form may be a part): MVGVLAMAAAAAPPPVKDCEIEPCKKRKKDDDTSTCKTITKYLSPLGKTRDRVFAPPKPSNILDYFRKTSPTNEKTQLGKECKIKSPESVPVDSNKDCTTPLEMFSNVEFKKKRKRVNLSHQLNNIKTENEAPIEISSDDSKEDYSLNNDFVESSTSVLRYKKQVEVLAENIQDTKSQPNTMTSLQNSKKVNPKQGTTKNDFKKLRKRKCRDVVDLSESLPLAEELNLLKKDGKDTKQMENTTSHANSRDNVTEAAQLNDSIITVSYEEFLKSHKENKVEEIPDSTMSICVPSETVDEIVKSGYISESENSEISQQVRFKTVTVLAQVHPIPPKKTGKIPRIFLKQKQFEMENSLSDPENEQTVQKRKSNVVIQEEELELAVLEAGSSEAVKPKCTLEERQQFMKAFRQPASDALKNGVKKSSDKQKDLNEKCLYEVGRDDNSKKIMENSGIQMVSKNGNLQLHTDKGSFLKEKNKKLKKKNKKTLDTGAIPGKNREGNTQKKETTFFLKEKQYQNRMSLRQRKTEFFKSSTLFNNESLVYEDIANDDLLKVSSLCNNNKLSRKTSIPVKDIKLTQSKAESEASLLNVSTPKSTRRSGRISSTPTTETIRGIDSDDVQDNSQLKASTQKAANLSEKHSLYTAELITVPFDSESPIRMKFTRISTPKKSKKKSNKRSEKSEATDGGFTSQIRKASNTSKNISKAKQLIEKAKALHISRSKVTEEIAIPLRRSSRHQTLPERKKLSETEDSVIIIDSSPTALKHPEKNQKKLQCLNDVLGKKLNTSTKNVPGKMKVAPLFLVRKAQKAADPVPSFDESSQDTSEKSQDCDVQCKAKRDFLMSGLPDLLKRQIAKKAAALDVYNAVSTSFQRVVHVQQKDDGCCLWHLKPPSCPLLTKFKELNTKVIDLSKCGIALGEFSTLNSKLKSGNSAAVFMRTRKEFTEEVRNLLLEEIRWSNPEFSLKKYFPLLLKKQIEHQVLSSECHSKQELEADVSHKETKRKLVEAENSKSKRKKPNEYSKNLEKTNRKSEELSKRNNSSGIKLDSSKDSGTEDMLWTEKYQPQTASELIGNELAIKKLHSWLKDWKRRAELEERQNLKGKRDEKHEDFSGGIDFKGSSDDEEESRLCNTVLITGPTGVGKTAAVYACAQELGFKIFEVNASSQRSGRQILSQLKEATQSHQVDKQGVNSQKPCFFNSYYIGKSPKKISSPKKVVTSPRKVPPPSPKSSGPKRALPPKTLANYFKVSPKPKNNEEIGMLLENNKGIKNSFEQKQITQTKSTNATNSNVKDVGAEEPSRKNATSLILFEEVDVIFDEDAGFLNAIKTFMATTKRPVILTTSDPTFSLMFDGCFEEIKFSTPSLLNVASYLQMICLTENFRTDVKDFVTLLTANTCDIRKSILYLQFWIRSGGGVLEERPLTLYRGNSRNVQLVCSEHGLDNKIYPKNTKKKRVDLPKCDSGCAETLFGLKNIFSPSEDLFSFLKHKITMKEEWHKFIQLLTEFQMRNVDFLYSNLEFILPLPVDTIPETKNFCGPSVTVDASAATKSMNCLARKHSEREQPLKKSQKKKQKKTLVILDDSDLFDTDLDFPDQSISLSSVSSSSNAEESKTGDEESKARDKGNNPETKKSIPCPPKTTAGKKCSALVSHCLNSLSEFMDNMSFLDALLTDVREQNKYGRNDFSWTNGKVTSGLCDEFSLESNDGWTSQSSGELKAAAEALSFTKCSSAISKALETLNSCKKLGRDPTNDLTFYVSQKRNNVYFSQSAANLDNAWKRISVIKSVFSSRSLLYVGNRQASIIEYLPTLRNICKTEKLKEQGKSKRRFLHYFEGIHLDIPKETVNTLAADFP
Ubiquitin carboxyl-terminal hydrolase 1 (Homo sapiens), sequence (O94782 whole entry, looked up): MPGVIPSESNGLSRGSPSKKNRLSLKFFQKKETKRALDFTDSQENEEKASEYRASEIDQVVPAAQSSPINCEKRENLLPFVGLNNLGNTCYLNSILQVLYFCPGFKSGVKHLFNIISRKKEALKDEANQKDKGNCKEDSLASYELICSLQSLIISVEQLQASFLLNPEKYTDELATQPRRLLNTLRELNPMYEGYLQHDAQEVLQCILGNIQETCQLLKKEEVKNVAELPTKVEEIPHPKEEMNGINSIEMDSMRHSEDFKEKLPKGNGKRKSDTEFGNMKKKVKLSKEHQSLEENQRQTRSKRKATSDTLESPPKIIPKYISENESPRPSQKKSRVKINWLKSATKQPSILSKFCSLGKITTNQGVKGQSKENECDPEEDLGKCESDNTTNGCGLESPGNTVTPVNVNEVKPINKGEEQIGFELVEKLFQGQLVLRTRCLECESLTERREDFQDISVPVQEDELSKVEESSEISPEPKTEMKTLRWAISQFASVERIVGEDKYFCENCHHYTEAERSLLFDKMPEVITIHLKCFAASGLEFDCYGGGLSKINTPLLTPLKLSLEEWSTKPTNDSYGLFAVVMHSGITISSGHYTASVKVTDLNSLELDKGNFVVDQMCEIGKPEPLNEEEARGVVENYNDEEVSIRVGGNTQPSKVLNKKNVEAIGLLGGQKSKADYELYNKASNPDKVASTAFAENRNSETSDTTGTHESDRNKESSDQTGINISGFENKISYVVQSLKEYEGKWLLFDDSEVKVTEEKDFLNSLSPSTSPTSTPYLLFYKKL
Galactokinase (Homo sapiens), sequence (P51570 whole entry, looked up): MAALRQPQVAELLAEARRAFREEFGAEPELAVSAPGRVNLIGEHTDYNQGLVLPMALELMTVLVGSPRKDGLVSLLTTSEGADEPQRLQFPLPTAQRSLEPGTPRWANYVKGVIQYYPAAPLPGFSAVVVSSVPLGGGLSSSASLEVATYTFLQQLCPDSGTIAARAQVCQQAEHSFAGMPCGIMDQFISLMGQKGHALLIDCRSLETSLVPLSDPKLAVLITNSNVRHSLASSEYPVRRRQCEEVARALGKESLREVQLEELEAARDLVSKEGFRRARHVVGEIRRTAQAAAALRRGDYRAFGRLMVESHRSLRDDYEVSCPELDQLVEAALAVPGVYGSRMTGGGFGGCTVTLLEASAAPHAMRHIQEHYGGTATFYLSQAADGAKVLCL
Thyrotropin receptor (Homo sapiens), sequence (P16473 whole entry, looked up): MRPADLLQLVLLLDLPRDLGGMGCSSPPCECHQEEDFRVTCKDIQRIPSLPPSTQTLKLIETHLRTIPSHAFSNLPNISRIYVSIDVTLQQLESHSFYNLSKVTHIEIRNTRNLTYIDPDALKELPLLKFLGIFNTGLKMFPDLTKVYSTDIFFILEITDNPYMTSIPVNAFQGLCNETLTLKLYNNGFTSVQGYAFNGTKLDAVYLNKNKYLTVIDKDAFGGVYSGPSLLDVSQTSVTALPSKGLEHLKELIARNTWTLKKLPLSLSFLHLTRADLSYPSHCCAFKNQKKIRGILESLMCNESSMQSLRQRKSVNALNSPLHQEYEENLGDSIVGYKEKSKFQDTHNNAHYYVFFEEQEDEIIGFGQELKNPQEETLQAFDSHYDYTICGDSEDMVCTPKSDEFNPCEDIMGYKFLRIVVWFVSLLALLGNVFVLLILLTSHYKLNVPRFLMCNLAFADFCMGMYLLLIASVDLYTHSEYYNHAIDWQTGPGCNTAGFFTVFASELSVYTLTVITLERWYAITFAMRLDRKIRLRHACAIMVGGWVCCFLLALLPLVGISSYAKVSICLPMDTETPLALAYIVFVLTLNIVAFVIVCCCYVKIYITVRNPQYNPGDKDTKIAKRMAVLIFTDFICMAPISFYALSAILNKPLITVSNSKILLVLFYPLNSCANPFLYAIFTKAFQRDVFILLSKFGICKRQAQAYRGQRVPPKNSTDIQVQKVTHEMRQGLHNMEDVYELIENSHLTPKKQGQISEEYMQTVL

For `OC[C@H]1O[C@@H](n2cnc3cncnc32)[C@H](O)[C@@H]1O`, the result in assay [1], in assay [2] and in assay [8] was inactive. For the same compound, the Potency entry in assay [3], in assay [4], in [5], in assay [7], in assay [9] and in [10] was “inactive” each time. Further, the Potency result in assay [11], in [12], in assay [13], in assay [14], in assay [15] and in [16] was “inactive” in each case. For the same compound, the activation in [6] was 1.44% (inactive). Moreover, the viability change in assay [7] came to 10.1%.
For `CCCOC(=O)c1c(-c2ccccc2)nc(CC)c(C(=O)SCC)c1CCC`, the outcome in assay [1], in assay [2] and in assay [8] was inactive. Besides, the Potency entry in [3], in assay [17], in assay [18], in assay [7], in assay [9] and in [10] was “inactive” in each case. The Potency result in assay [11], in assay [12] and in assay [16] was “inactive” each time. Besides, in assay [4], the Potency is 2.91 µM (active). Besides, in [6], the activation was 1.31% (inactive). Further, in [7], the viability change was -5.09%.
Take `CCCCCCCCCCC/C=C\C(C)(C)/C=C\CCCC(=O)O`: the result in assay [1], in assay [2] and in assay [8] was inactive. The Potency result in assay [3], in assay [5], in assay [17], in [18], in assay [7] and in assay [12] was “inactive” throughout. For the same compound, the Potency entry in assay [13], in [15] and in [16] was “inactive” throughout. In addition, in [6], the activation was 0.562% (inactive). Besides, the viability change in assay [7] was 3.47%. In assay [14], the Potency was 28.2 µM (active).
Consider `CNCCNS(=O)(=O)c1cccc2cnccc12`, for which the outcome in [1], in assay [2] and in assay [8] was inactive. Besides, the Potency result in assay [3], in [4], in [5], in assay [9], in [10] and in [11] was “inactive” throughout. For the same compound, the Potency entry in [12], in [13] and in assay [14] was “inactive” in each case. For the same compound, the Potency in [18] is 9.2 µM (active). The activation in assay [6] was 1.44% (inactive).
Take `CCCn1c(=O)c2[nH]c(-c3ccc(S(=O)(=O)O)cc3)nc2n(CCC)c1=O`: the outcome in [1] and in assay [2] was inactive. The Potency result in [3], in assay [4], in [5], in [18], in assay [7] and in assay [9] was “inactive” each time. The Potency entry in [10], in [11], in assay [12], in assay [13], in [15] and in assay [16] was “inactive” throughout. Moreover, the activation in assay [6] was 0.688% (inactive). For the same compound, the viability change in assay [7] is -4.01%.
Take `CCCC(=O)NCCc1c2n(c3ccc(OC)cc13)CCCc1ccccc1-2`: the outcome in [1], in assay [2] and in assay [8] was inactive. For the same compound, the Potency result in [3], in assay [4], in assay [5], in assay [9], in assay [10] and in assay [11] was “inactive” throughout. Also, the Potency entry in [12] was “inactive”. In assay [6], the activation is -9.25% (inactive).
For the compound `NOCC(=O)O`, the result in [1] and in assay [2] was inactive. Further, the Potency entry in [3], in [5], in [17], in assay [18], in [7] and in assay [9] was “inactive” throughout. Besides, the Potency result in [10], in assay [11], in [12], in assay [13], in assay [14] and in [15] was “inactive” in each case. In addition, in assay [16], the Potency entry is “inactive”. Further, the activation in assay [6] was 0.25% (inactive). In assay [7], the viability change was determined as 18.2%.
On to `C[C@@]1(C2CCCC2)Cc2cc(OCC(=O)O)c(Cl)c(Cl)c2C1=O`, for which the result in assay [1] and in assay [2] was inactive. The Potency entry in assay [4], in [5], in [17], in assay [18], in [7] and in [9] was “inactive” throughout. Also, the Potency entry in assay [10], in assay [11], in assay [12], in assay [13], in assay [14] and in [15] was “inactive” throughout. Further, the Potency entry in assay [16] is “inactive”. In addition, in assay [6], the activation is 1.25% (inactive). Also, the viability change in assay [7] was -4.41%.
